Changes are numbered by the printed parent chain.
Legend:
Assay in all cases: protein-binding microarray (PBM); PBM: ~300 nM protein, 6 mM HEPES pH 7.8, 80 mM KCl, 0.5 mM EDTA, 0.5 mM EGTA, 6% glycerol, 35 ng/ul poly-dIdC, 1% milk, 1 h, room temperature; Ap Aiptasia and Nv Nematostella (sea anemones) / Co Capsaspora / Aq Amphimedon (sponge) / Dm Drosophila / Hu human; RHD is the Rel homology domain; high values mean tight binding
Details in all cases: dsDNA, one strand shown
GST-Ap-NF-kB RHD = molecular target: T1, GST-Ap-NF-kB RHD (Exaiptasia pallida (Aiptasia), UniProt A0A913YAJ5 2-422)
T1 sequence: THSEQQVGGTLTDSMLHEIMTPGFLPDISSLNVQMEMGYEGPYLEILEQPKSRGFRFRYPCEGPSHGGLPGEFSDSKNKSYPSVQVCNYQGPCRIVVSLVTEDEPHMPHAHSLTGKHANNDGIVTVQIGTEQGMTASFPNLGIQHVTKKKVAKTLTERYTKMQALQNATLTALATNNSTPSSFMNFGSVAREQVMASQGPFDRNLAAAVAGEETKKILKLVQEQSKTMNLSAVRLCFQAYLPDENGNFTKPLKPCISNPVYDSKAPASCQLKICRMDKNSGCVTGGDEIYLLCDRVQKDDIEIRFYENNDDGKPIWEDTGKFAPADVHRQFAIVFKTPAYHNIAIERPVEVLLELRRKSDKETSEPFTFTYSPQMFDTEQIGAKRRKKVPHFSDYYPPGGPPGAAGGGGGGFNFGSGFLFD

[1] = molecular target: T2, GST-Nv-NF-kB (Cys allele) (Nematostella vectensis, UniProt E5G601 2-411)
T2 sequence: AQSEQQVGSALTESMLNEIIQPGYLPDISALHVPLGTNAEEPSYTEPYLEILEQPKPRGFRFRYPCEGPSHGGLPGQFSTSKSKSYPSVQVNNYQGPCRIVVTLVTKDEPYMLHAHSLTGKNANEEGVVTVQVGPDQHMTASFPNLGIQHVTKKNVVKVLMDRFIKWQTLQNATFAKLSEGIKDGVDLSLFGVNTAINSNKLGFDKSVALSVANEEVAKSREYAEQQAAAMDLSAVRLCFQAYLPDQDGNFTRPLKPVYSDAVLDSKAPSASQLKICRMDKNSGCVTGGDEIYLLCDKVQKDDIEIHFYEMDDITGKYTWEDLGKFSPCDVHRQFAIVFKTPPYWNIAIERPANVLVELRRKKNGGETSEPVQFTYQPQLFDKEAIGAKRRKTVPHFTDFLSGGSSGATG

[2] = molecular target: T3, GST-Nv-NF-kB (Ser allele) (Nematostella vectensis, UniProt A7UNT2 2-411)
T3 sequence: T2 sequence with Q21R, C66S, S207N, E215Q, V217A, E225K, A268E, D399E

GST-Co-NF-kB = molecular target: T4, GST-Co-NF-kB (Capsaspora owczarzaki, UniProt F1ARL5 200-546)
T4 sequence: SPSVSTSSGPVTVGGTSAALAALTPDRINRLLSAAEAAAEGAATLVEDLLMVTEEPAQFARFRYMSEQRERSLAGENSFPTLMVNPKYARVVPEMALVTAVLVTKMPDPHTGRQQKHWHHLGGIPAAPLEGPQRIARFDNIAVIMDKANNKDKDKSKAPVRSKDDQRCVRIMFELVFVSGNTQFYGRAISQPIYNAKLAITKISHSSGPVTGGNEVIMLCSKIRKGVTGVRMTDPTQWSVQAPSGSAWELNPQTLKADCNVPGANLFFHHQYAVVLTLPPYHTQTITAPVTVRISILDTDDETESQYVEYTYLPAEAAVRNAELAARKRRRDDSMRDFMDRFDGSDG

GST-Dm-Relish = molecular target: T5, GST-Dm-Relish (Drosophila melanogaster, UniProt Q94527 99-473)
T5 sequence: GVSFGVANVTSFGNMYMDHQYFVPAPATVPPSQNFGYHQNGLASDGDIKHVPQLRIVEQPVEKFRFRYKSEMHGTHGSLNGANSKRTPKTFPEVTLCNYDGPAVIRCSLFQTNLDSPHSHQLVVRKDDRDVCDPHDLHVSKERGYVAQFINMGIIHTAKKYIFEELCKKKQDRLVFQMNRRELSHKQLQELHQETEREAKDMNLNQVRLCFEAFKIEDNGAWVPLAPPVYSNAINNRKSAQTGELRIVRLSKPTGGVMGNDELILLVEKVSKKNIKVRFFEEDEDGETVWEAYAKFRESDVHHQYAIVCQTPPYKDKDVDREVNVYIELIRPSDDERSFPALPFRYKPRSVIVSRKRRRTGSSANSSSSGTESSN

GST-Aq-NF-kB = molecular target: T6, GST-Aq-NF-kB (Amphimedon queenslandica, UniProt A9Y5G7 2-389)
T6 sequence: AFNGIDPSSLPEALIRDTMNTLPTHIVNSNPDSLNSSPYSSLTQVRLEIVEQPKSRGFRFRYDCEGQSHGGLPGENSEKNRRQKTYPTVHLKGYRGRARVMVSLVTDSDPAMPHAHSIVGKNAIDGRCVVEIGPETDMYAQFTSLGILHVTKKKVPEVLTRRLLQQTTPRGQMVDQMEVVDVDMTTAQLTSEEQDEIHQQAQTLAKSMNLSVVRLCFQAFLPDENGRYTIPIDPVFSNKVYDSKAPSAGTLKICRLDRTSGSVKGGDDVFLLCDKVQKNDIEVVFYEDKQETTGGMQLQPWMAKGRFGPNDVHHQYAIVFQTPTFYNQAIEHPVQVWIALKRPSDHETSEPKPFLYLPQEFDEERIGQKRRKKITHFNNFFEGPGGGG

GST-Hu-p50 = GST-Hu-p50 (Homo sapiens, UniProt P19838 7-356)
Chain of GST-Hu-p50 (P19838 7-356): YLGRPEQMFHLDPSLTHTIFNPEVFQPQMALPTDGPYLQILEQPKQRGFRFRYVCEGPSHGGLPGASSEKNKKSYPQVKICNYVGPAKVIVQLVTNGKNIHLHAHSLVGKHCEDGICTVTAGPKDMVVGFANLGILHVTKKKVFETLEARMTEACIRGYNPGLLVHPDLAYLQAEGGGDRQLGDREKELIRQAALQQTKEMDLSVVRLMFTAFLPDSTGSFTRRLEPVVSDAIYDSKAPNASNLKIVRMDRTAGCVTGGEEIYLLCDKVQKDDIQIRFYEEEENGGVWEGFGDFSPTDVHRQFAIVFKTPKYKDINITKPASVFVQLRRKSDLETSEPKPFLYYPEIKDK

Sequence | binding signal (GST-Ap-NF-kB RHD) [z-score] | binding signal [1] [z-score] | binding signal [2] [z-score] | binding signal (GST-Co-NF-kB) [z-score] | binding signal (GST-Dm-Relish) [z-score] | binding signal (GST-Aq-NF-kB) [z-score] | binding signal (GST-Hu-p50) [z-score]
CCGATTAACATCACTGAAATCCCTGATGTTAATCGGGTCTTGATTCGCTTGACGCTGCTG | 2.61 | 2.29 | 1.72 | 1.34 | 3.35 | 2.54 | 1.71
CCGATTAACATCAAAACATTCCCTGATGTTAATCGGGTCTTGATTCGCTTGACGCTGCTG | 3.1 | 5.46 | 4.94 | 4.18 | 3.87 | 6.04 | 3.88
CCGATTAACATCAAACACCCCCTTGATGTTAATCGGGTCTTGATTCGCTTGACGCTGCTG | 4.95 | 5.25 | 5.61 | 3.04 | 5.63 | 6.03 | 5.5
CCGATTAACATCAAGGGGGGATGTGATGTTAATCGGGTCTTGATTCGCTTGACGCTGCTG | 5.69 | 4.01 | 5.38 | 4.75 | 4.07 | 4.34 | 4.32
CCGATTAACATCAAAAATACCCCTGATGTTAATCGGGTCTTGATTCGCTTGACGCTGCTG | 7.44 | 8.45 | 7.96 | 6.5 | 7.71 | 7.5 | 6.44
CCGATTAACATCAGGGGAACCACTGATGTTAATCGGGTCTTGATTCGCTTGACGCTGCTG | 7.59 | 6.92 | 7.26 | 5.2 | 10.4 | 7.58 | 5.33
CCGATTAACATCACAAATTCCCCTGATGTTAATCGGGTCTTGATTCGCTTGACGCTGCTG | 9.44 | 10.9 | 12.6 | 8.68 | 8.67 | 8.11 | 7.34
CCGATTAACATCAGGGGATTCACTGATGTTAATCGGGTCTTGATTCGCTTGACGCTGCTG | 7.47 | 7.31 | 7.91 | 3.35 | 10.3 | 6.42 | 6.59
CCGATTAACATCAGGAGCCCCCCTGATGTTAATCGGGTCTTGATTCGCTTGACGCTGCTG | 5.02 | 3.27 | 2.66 | 2.66 | 6.02 | 5.04 | 4.41
CCGATTAACATCAAATTCCCCCATGATGTTAATCGGGTCTTGATTCGCTTGACGCTGCTG | 8.6 | 8.92 | 9.99 | 9.97 | 7.71 | 6.9 | 7.09
CCGATTAACATCAGAAACCCCCCTGATGTTAATCGGGTCTTGATTCGCTTGACGCTGCTG | 9.47 | 7.7 | 7.63 | 3.94 | 9.65 | 7.6 | 6.97

Source: PMC5700166
